This passage reports inhibition results from PubChem BioAssay AID588405 (Sanford-Burnham Center for Chemical Genomics, 2011).

The campaign covered roughly 360,000 compounds. About 6,200 (1.7%) were called active.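 The calls were made as follows: active = inhibition of at least 50% at 20 µM; inactive = the rest.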 This excerpt belongs to a sample that is enriched for actives.

A short description of the assay: Peg3 promoter-driven luciferase inhibitors, primary screen, cell-based, HeLa, luciferase luminescence (AID 588405). The note with it: HeLa PEG-Prom luciferase reporter, overnight, at 20 µM, hits give high values. A general note: Reporter assays use an easily measured gene product as a stand-in for the process of interest.
Usually inhibition stands for the relative decrease from the control value, in per cent. For the molecule `CCCNC(=O)C1(C)CCCN(Cc2c(C)nn(-c3ccccc3)c2C)C1` (stereo not given), the inhibition was 5.49% (inactive).
As for `CC(=O)Nc1ccc(NC(=O)COC(=O)c2ccccc2C(=O)c2ccccc2)cc1`, the inhibition was -1.14% (inactive).
As for `O=C(Nc1ccc(N2CCOCC2)cc1)c1cccc2c(-c3ccc(F)c(F)c3)coc12`, the figure is -8.12% (inactive).
For `CCN(CC)CCOc1ccc2c(c1)C(=NNC(=O)c1ccccn1)c1cc(OCCN(CC)CC)ccc1-2`, the inhibition is 109% (active).
As for `CCCN(CC(=O)NC(=O)NC1CCCCC1)CC(=O)Nc1cc(Cl)ccc1Cl`, the figure is 32.9% (inactive).
As for `O=C1CCN(Cc2ccccc2)CCN1[C@H](CSc1ccccc1)c1ccccc1`, the figure is -23.1% (inactive); as for `COc1cccc(NC(=O)Nc2ccc(F)cc2)c1`, -212% (inactive).
`Cc1occc1C(=O)N/N=C/c1ccc(-c2cccc([N+](=O)[O-])c2)o1`: the inhibition was -11.9% (inactive).
Under `CCCC(=O)N1CCC1(C)C(=O)NCc1ccc(C(C)C)cc1` (stereo not given) stands 1.21% (inactive).
For the molecule `CC(C)Oc1cc(F)ccc1-c1cc(C(=O)Nc2ccc(F)cc2)[nH]n1`, the inhibition is -30.2% (inactive).
`Cc1ccc(F)c(S(=O)(=O)NC(=O)C2(C)CCN2C(=O)CCc2cccs2)c1` (stereo not given): the inhibition is -1.22% (inactive).
Under `Cc1cc(=O)oc2c3c(cc(OCC(=O)NCC(O)c4ccccc4)c12)OC(C)(C)CC3` (stereo not given) stands 12.4% (inactive).
As for `COc1cc(CNCCN(C)C)ccc1OCc1c(F)cccc1Cl`, the figure is 2.85% (inactive); as for `O=c1cc(CN2CCCCCCC2)c2c(ccc3ccccc32)o1`, 9.42% (inactive); as for `S=C(c1ccc(-c2ccccc2)o1)N1CCCCC1`, -230% (inactive).
As for `COc1ccc(Cl)cc1C=CC=Nc1ccc(S(N)(=O)=O)cc1`, the figure is 7.02% (inactive); as for `O=c1[nH]c(=S)[nH]c(O)c1/C=C1\C=Nc2ccccc21`, 60.8% (active).
Take `Cc1csc2ncc(C(=O)N(Cc3ccccc3)c3ccccn3)c(=O)n12`: the inhibition is 81.4% (active).
As for `CCOc1ccc(CCN2C(=S)N([C@@H](CC(C)C)CN3CCC[C@@H]3CN3C(=S)NC[C@@H]3Cc3ccc(O)cc3)C[C@@H]2Cc2ccc(O)cc2)cc1`, the figure is 14.3% (inactive); as for `CCOC(=O)Nc1ccc2c(c1)N(C(=O)CCCl)c1ccccc1[S@]2=O`, 84.1% (active); as for `O=C(NNc1c2ccccc2nc2ccccc12)c1cc2ccccc2cc1O`, 74.7% (active).
As for `CC(C)(C)C(=O)N(Cc1ccccc1)c1ccccn1`, the figure is -2.77% (inactive).
On to `O=C(Nc1ccccc1C(=O)NCC1CCCO1)c1ccccc1F` (stereo not given), for which the inhibition is 6% (inactive).
Under `CN(Cc1ccccc1)CC(O)COc1ccc(CNCc2cc3ccccc3s2)cc1` (stereo not given) stands 50.3% (active); under `COCCCNC(=S)N(CCN(C)C)Cc1cc2cc3c(cc2[nH]c1=O)OCCO3`, 2.51% (inactive).
Under `Cc1oc2cc(Br)c(O)c(Br)c2c1C(=O)c1ccccc1` stands -69.5% (inactive); under `O=C(Nc1nnc([C@H]2C[C@H](O)[C@@H](CO)O2)s1)c1cccc(Cl)c1`, -8.3% (inactive); under `COc1cc(C(C(=O)NC2CCCC2)N(Cc2ccccc2)C(=O)c2snc(C(N)=O)c2N)ccc1O` (stereo not given), -1.6% (inactive).
As for `COc1ccccc1CNC(=O)c1cc(-c2cc(Cl)ccc2C)n[nH]1`, the inhibition was 32.1% (inactive).
As to `CCc1cccc(C)c1NC(=S)N(CCCN1CCN(C)CC1)Cc1cccs1`, the inhibition was 12% (inactive).
Regarding `CCCC(=O)NC(C)C(c1cccs1)N1CCN(c2ccccc2)CC1` (stereo not given), the inhibition is 7.84% (inactive).
Under `Cc1ccc(CS(=O)Cc2ccc(C(=O)N3CCOCC3)o2)cc1` (stereo not given) stands 11.9% (inactive); under `Nc1cc(=O)c2[nH]cnc2[nH]1`, -0.63% (inactive); under `CNc1cncc(-c2ccc(NS(C)(=O)=O)cc2)n1`, 21.2% (inactive).
In the case of `Cc1sc2ncn(CC(=O)NCCCC(=O)N(C)Cc3ccccc3)c(=O)c2c1C`, the inhibition is 8.27% (inactive).
As for `Cc1cc(NC(=O)COC(=O)/C=C/c2ccc(C)o2)no1`, the figure is 6.71% (inactive).
As for `COc1ccc(C2=NN(C(=O)CCC(=O)O)C(c3cccs3)C2)cc1OC` (stereo not given), the figure is 9.5% (inactive).
As for `Cc1[nH]c(=O)c(C(=O)/C=C/c2ccccc2)c2c1CCCC2`, the figure is 102% (active).
Regarding `CCOC(=O)N1CCN(C(=O)c2nn(-c3ccc(C)cc3)c(=O)c3c2c2ccccc2n3C)CC1`, the inhibition is 58.2% (active).
Under `Cc1ccc(NC(=O)N2CCC(C(=O)NCc3ccc(F)cc3)CC2)cc1` stands 6.32% (inactive).
Consider `Cc1cccc(-c2nc3ccc(C(=O)NCCN4CCN(C)CC4)cc3nc2-c2cccc(C)c2)c1`, for which the inhibition is 103% (active).
With `CCCC/C=C/c1cccc2nncn12`, the inhibition is 2.91% (inactive).
On to `Cc1cccc(NC(=O)Cn2cc(C(=O)c3ccco3)c3ccccc32)c1`, for which the inhibition is 8.59% (inactive).
Under `Cc1cc(C)nc(S/C=C/C(=O)c2ccccc2)n1` stands 109% (active).
As for `CC[C@]12c3[nH]c4ccc(OC)cc4c3CCN1C(=O)C(CC(=O)NCc1ccco1)C[C@@H]2C(=O)N1CCN(C(=O)C2CC2)CC1` (stereo not given in full), the figure is -6.85% (inactive); as for `COc1ccc(C(c2nnnn2C2CCCC2)N2CCN(C/C=C/c3ccccc3)CC2)cc1` (stereo not given), -2% (inactive); as for `O=C1c2ccccc2C(c2nc3ccccc3[nH]2)N1c1ccccc1` (stereo not given), 2.93% (inactive).
As to `CC1(C(=O)NCC2CCOCC2)Cc2c(-c3cccc(C(N)=O)c3)ccnc2O1` (stereo not given), the inhibition is 8.22% (inactive).
Under `COc1ccccc1C(=O)COC(=O)COc1ccc(C#N)cc1` stands 10.1% (inactive); under `COc1ccccc1CCNC(=O)C1CCN(C(=O)/C=C/c2ccccc2)CC1`, -46.9% (inactive).
In the case of `CCC(C)(C)NC(=O)C(c1cccn1C)N(Cc1ccc(C)cc1)C(=O)Cn1nnc2ccccc21` (stereo not given), the inhibition is 5.59% (inactive).
As for `COC(=O)[C@@H]1C[C@@]2(O)[C@H](O)[C@H](O)[C@H](O)C[C@H]2N1Cc1ccc(C(C)(C)C)cc1`, the figure is 2.16% (inactive).
In the case of `COc1ccc(S(=O)(=O)N(C)C[C@H]2Oc3c(NC(=O)Nc4ccc5c(c4)OCO5)cccc3C(=O)N([C@H](C)CO)C[C@@H]2C)cc1`, the inhibition is -2.6% (inactive).
As for `O=C(Nc1cccc([N+](=O)[O-])c1)N1CCc2ccccc2C1`, the figure is -236% (inactive).
Under `COc1ccc(CNC(=O)C[C@H]2C[C@H](C(=O)N3CCOCC3)[C@@]3(CCC4CCCC4)c4[nH]c5ccc(Cl)cc5c4CCN3C2=O)cc1OC` stands 56.1% (active); under `CC1(C)C2CCC1(C)C(OC(=O)c1ccc(O)cc1)C2` (stereo not given), -14.1% (inactive); under `COc1ccc(NC(=O)c2cc(=O)[nH]c3ccccc23)cc1S(=O)(=O)N1CCOCC1`, -0.23% (inactive).
On to `CCCCCCCCCCOC(=O)Cn1c(COc2cccc(OC)c2)[n+](C)c2ccccc21`, for which the inhibition was 102% (active).
With `CN(C)CCNC(=O)/C(=C/c1cccc([N+](=O)[O-])c1)NC(=O)c1ccccc1`, the inhibition is 7.34% (inactive).
As to `S=c1nc2ccccc2c2nc(-c3cccnc3)[nH]n12`, the inhibition is -35.9% (inactive).
On to `COc1ccc(C)cc1NC(=O)CCS(=O)(=O)c1cccc2nonc12`, for which the inhibition was -14.4% (inactive).
For `COc1cccc2c1C(=O)c1c(O)c3c(c(O)c1C2=O)CC(O)(C(C)=NNC(=O)c1ccc(Cl)c(Cl)c1)CC3OC1CC(N)C(O)C(C)O1` (stereo not given), the inhibition was 98.3% (active).
For the molecule `O=C(NN=Cc1ccc2c(c1)CCC2)c1ccccc1O`, the inhibition is -215% (inactive).
With `Cc1coc(C)c1C(=O)CC1(O)C(=O)N(C)c2ccc(Cl)cc21` (stereo not given), the inhibition was 7.27% (inactive).
As for `Clc1ccccc1Nc1nc(NCc2cccs2)nc2ccsc12`, the figure is 7.17% (inactive); as for `Cc1ccsc1C(=O)OCC(=O)c1cc(C)n(CC2CCCO2)c1C` (stereo not given), 55.9% (active).
Regarding `CC(C)CC(N=C1NC(C)(C)Cc2ccccc21)C(=O)O` (stereo not given), the inhibition is 0.64% (inactive).
Under `COc1ccc(-c2cc(C(=O)N(C)CC(=O)Nc3ccccc3Cl)c3ccccc3n2)cc1OC` stands 43.6% (inactive); under `O=C(/C=C/c1ccc(Cl)c([N+](=O)[O-])c1)c1ccc(O)cc1`, 104% (active); under `O=C1N=C(N2CCc3ccccc3C2)S/C1=C\c1ccc(O)cc1`, -5.21% (inactive).
Under `Cc1cccc(/C(N)=N/OC(=O)c2ccccc2Cl)c1` stands -145% (inactive); under `Cc1oc2c(c1C(=O)N1CCOCC1)C(=O)c1ccccc1C2=O`, 97.9% (active).
In the case of `Brc1ccc(Nc2c3c(nc4ncnn24)CCC3)cc1`, the inhibition was 22.3% (inactive).
In the case of `CCOc1ccc(C(CCc2ccccc2)NC(=O)c2ccc(OC)c(OC)c2)cc1OCC` (stereo not given), the inhibition is 11.6% (inactive).
Under `OC(c1ccc(Cl)cc1)c1ncc(-c2ccc(Cl)cc2)[nH]1` (stereo not given) stands -29.5% (inactive).
Under `COc1ccc(CC(N)c2csc(NC(=O)Nc3ccc(C(C)C)cc3)n2)cc1` (stereo not given) stands 100% (active).
Under `OC[C@@H]1CN(Cc2ccc3c(c2)OCO3)C[C@H](n2cnc3c(NCc4ccco4)ncnc32)O1` stands -2.19% (inactive); under `O=C(Nc1ccc(Cl)c(C(F)(F)F)c1)C1Cc2c(-c3ccccc3Oc3ccccc3)ccnc2O1` (stereo not given), 26.9% (inactive); under `CCCCc1ccc(S(=O)(=O)NC(=O)C2(C)CCN2C(=O)c2c(C)noc2C)cc1` (stereo not given), -14.9% (inactive).
With `C=CCC1(C#N)C(=S)NC(C)=C(C(=O)OCC)C1c1ccccc1` (stereo not given), the inhibition was 3.78% (inactive).
As for `COCC(C)n1c(C)cc(C(=O)COc2ccc(C)nc2[N+](=O)[O-])c1C` (stereo not given), the figure is 43.5% (inactive).
Turning to `CN(C)S(=O)(=O)N1CCN(c2ccc([N+](=O)[O-])cc2)CC1`, the inhibition was 14.5% (inactive).
As for `CSc1nnnn1-c1c(C)cc(C)cc1C`, the figure is 7.96% (inactive); as for `Cc1noc(C)c1C(=O)N1CCC1(C)C(=O)NS(=O)(=O)c1ccc(C#N)cc1` (stereo not given), -15.2% (inactive).
`CCCN1CCn2c3c(c4cc(Br)ccc42)CCCC31` (stereo not given): the inhibition is -52.1% (inactive).
